In PubChem BioAssay AID1159580 (chemical genetic matrix, 2015):
Where “and” joins values, the source holds several entries; their conditions need not be identical. Equal values may be shown once. Screen size: about 5,500 compounds; about 2,000 (36%) were called active. Another 18% or so got no clear call; they are omitted. Cut-off read from the data, not from the text of the source: active = normalized growth mostly below about 0.91 (no sharp cut-off); inconclusive = no clear call, values can overlap the other calls; inactive = mostly above about 0.92. Some of the results follow.

Test: chemical genetic growth profiling, strain panel (AID 1159580);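 note: tested at 20 µM; growth read once vehicle control cultures reached saturation at 30 °C; 1 = growth at the plate median or of vehicle wells; lower values mean less growth of the strain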
Conditions: S. cerevisiae deletion strains, growth OD

Measured: normalized growth

Cc1cc(C(C)(C)C)cc(C)c1CC1=NCCN1
inactive: locus YAL013W, strain DEP1, stronger effect = lower value 1.02 and 0.999 | locus YAL021C, strain ccr4, stronger effect = lower value 0.987 | locus YAL026C, strain drs2, stronger effect = lower value 0.986 | locus YAL030W, strain snc1, stronger effect = lower value 1 | locus YAL040C, strain CLN3, stronger effect = lower value 0.976 | locus YBL061C, strain skt5, stronger effect = lower value 0.999 | locus YBR009C, strain hhf1, stronger effect = lower value 0.957 | locus YBR021W, strain FUR4, stronger effect = lower value 1.02 | locus YBR023C, strain chs3, stronger effect = lower value 1.01 | locus YBR171W, strain sec66, stronger effect = lower value 1.01 | locus YBR229C, strain ROT2, stronger effect = lower value 1.01 | locus YBR231C, strain swc5, stronger effect = lower value 1 | locus YBR279W, strain paf1, stronger effect = lower value 0.993 | locus YCL011C, strain gbp2, stronger effect = lower value 0.988 | locus YCL016C, strain dcc1, stronger effect = lower value 0.99 | locus YCL029C, strain bik1, stronger effect = lower value 1.01 | locus YCL061C, strain MRC1 (second series), stronger effect = lower value 0.999 | locus YCL061C, strain MRC1, stronger effect = lower value 1.02 | locus YCL069W, strain vba3, stronger effect = lower value 1 | locus YCR088W, strain abp1, stronger effect = lower value 0.996 | locus YDL005C, strain med2, stronger effect = lower value 1.01 | locus YDL035C, strain GPR1, stronger effect = lower value 1.03 | locus YDL040C, strain nat1, stronger effect = lower value 1 | locus YDL074C, strain BRE1, stronger effect = lower value 1.02 | locus YDL101C, strain DUN1, stronger effect = lower value 1.01 | locus YDL134C, strain PPH21, stronger effect = lower value 1.02 | locus YDL185W, strain tfp1, stronger effect = lower value 1.01 | locus YDL192W, strain arf1, stronger effect = lower value 1.01 | locus YDR001C, strain nth1, stronger effect = lower value 1.01 | locus YDR069C, strain doa4, stronger effect = lower value 1.02 | locus YDR101C, strain arx1, stronger effect = lower value 1 | locus YDR137W, strain rgp1, stronger effect = lower value 0.994 | locus YDR150W, strain NUM1, stronger effect = lower value 1.02 | locus YDR159W, strain sac3, stronger effect = lower value 0.941 | locus YDR162C, strain NBP2, stronger effect = lower value 1.01 | locus YDR195W, strain ref2 1.01 | locus YDR297W, strain sur2, stronger effect = lower value 1 | locus YDR318W, strain mcm21, stronger effect = lower value 0.995 | locus YDR334W, strain swr1, stronger effect = lower value 0.993 | locus YDR335W, strain msn5, stronger effect = lower value 0.999 | locus YDR363W, strain ESC2, stronger effect = lower value 1 | locus YDR388W, stronger effect = lower value 1 | locus YDR392W, strain spt3, stronger effect = lower value 0.926 | locus YDR502C, strain sam2, stronger effect = lower value 0.998 | locus YEL003W, strain gim4, stronger effect = lower value 1.01 | locus YEL037C, strain rad23, stronger effect = lower value 1 | locus YEL061C, strain CIN8 (second series), stronger effect = lower value 0.997 | locus YEL061C, strain CIN8, stronger effect = lower value 1.02 | locus YER002W, strain NOP16, stronger effect = lower value 1 | locus YER015W, strain faa2, stronger effect = lower value 0.998 | locus YER016W, strain bim1, stronger effect = lower value 0.973 | locus YER110C, stronger effect = lower value 0.994 | locus YER111C, strain swi4, stronger effect = lower value 1 | locus YER155C, strain BEM2 (second series), stronger effect = lower value 1.02 | locus YER155C, strain BEM2, stronger effect = lower value 1.01 | locus YER167W, strain BCK2, stronger effect = lower value 1.01 | locus YFR010W, strain ubp6, stronger effect = lower value 1.02 | locus YGL078C, strain dbp3, stronger effect = lower value 1 | locus YGL086W, strain mad1, stronger effect = lower value 1 | locus YGL167C, strain pmr1, stronger effect = lower value 1 | locus YGL173C, strain kem1, stronger effect = lower value 1.02 | locus YGL227W, strain vid30, stronger effect = lower value 1 | locus YGL240W, strain doc1, stronger effect = lower value 1.03 | locus YGL248W, strain PDE1, stronger effect = lower value 1 | locus YGL253W, strain hxk2, stronger effect = lower value 0.977 | locus YGR078C, strain PAC10, stronger effect = lower value 1.01 | locus YGR135W, strain pre9, stronger effect = lower value 1 | locus YGR229C, strain SMI1, stronger effect = lower value 1.02 | locus YGR252W, strain gcn5, stronger effect = lower value 0.951 | locus YHR013C, strain ard1, stronger effect = lower value 0.971 | locus YHR027C, strain rpn1, stronger effect = lower value 0.993 | locus YHR030C, strain SLT2, stronger effect = lower value 1.02 and 1.01 | locus YHR079C, strain IRE1 (second series), stronger effect = lower value 0.995 | locus YHR079C, strain IRE1, stronger effect = lower value 1.01 | locus YHR094C, strain hxt1, stronger effect = lower value 1 | locus YHR129C, strain ARP1, stronger effect = lower value 1.01 | locus YHR142W, strain chs7, stronger effect = lower value 1.02 | locus YHR200W, strain rpn10, stronger effect = lower value 1 | locus YIL066C, strain RNR3, stronger effect = lower value 1.02 | locus YIL073C, strain SPO22, stronger effect = lower value 1.04 | locus YIL125W, strain kgd1, stronger effect = lower value 0.997 | locus YIR030C, strain dcg1, stronger effect = lower value 1 | locus YJL092W, strain hpr5, stronger effect = lower value 1.02 | locus YJL095W, strain BCK1 (second series), stronger effect = lower value 1.01 | locus YJL095W, strain BCK1, stronger effect = lower value 1.01 and 0.982 | locus YJL115W, strain asf1, stronger effect = lower value 0.985 | locus YJL129C, strain trk1, stronger effect = lower value 1.02 | locus YJL134W, strain LCB3, stronger effect = lower value 1.01 | locus YJL154C, strain vps35, stronger effect = lower value 1.01 | locus YJL164C, strain tpk1, stronger effect = lower value 0.98 | locus YJL166W, strain qcr8, stronger effect = lower value 1.03 | locus YJL168C, strain set2, stronger effect = lower value 0.998 | locus YJL187C, strain SWE1 (second series), stronger effect = lower value 1.03 | locus YJR043C, strain POL32, stronger effect = lower value 1 | locus YJR066W, strain TOR1, stronger effect = lower value 0.937
